This is part of a sample that, as a whole, favours compounds with a hit. Of some 83,000 tested, about 20% had one in any assay.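 Growth was measured after 48 h exposure to one concentration of compound in 96-well plates. Values under 10 count as active.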 Activity calls are given as the source filed them.
tested on: BT-549 breast; assay: NCI-60 one-dose screen, 48 h (100 = growth as untreated, 0 = no growth, -100 = all killed); conditions: 10 µM unless noted
Description: Growth inhibition of the BT-549 human tumor cell line is measured as a screen for anti-cancer activity. Cells are grown in 96 well plates and exposed to the test compound for 48 hours. Compounds are tested at a single concentration, which is 10^-5 M for most compounds. The reported endpoint is percent growth (GI% or GIPRCNT), where numbers from 0 - 100% represent growth inhibition, and numbers from -100% - 0 represent cell death. For example, a value of 40 represents 60% growth inhibition. A value of 0 means no net growth occurred over the course of the experiment. A value of -40 indicates 40% of cells at the beginning of the experiment died by the end of the experiment. A value of -100 means all cells are dead at the end of the experiment.
NCI-60 Human Tumor Cell Lines Screen was performed using the standard one-dose NCI protocol, which is described in more detail at https://dtp.cancer.gov/discovery_development/nci-60/default.htm.
Compounds with GIPRCNT values below 10 were considered active. Activity score was based on GIPRCNT using the following formula: […]
Score is 0 for GIPRCNT values of 100 or above, 50 for GIPRCNT values of 0, and 100 for GIPRCNT values of -100.

| Compound | growth |
| --- | --- |
| COc1cc([N+](=O)[O-])cc(OC)c1OC | 108% (inactive) |
| O=C(Cc1ccc([N+](=O)[O-])cc1)Oc1ccccc1 | 106% (inactive) |
| CCc1c(C)c2ccc(O)c(-c3cc(-c4ccccc4)c(C#N)c(=O)[nH]3)c2oc1=O | 113% (inactive) |
| O=C(NCCN1CCCCC1)n1cc(-c2ccncc2)c(-c2ccc(Cl)c(O)c2)n1 | 68.9% (inactive) |
| Cc1ccc(C(CN(C)C)C(=O)c2ccccc2)cc1 (stereo not given) | -4.79% (active) |
| COc1cc(C2C(C#N)=C(N)Oc3cc4c(cc32)OCO4)cc2c1OCO2 (stereo not given) | 34.8% (inactive) |
| C[C@@H]1N=C(c2ccc3ccccc3c2)Nc2nc3ccccn3c2C1=O | 35.1% (inactive) |
| CCN(CC)CC(=O)Nc1c(C)ccc(N)c1C | 97.2% (inactive) |
| CCN(CC)c1ccc(/C=C2/NC(=O)NC2=O)cc1 | 38.9% (inactive) |
| O=C(Nc1ccc(Br)cc1)c1ccc(Cl)c(Cl)c1 | 60.6% (inactive) |
| CCOC(=O)c1ccc2c(c1)[n+](=O)c(C(=O)c1ccc3ccccc3c1)c(C(F)(F)F)n2[O-] | -48.5% (active) |
| CCSc1cnnc2ccccc12 | 116% (inactive) |
| Oc1ccccc1-c1nnc(COc2ccc(Cl)cc2Cl)o1 | 63.3% (inactive) |
| COc1ccc(/C=C(\C#N)c2cc(OC)c(OC)c(OC)c2)cc1 | 27.3% (inactive) |
| O=c1c2cc(Br)cc(Br)c2nc(-c2ccc(Cl)cc2)n1/N=C\c1ccccc1F | 88.3% (inactive) |
| CC(=O)OC[C@H]1O[C@@H](n2c(=O)cc(N)[nH]c2=O)C(OC(C)=O)[C@@H]1OC(C)=O (stereo not given in full) | 92.8% (inactive) |
| CCOC(=O)c1cnc(SCC)nc1SC#N | 115% (inactive) |
| Clc1ccc(-c2cnc3nonc3n2)s1 | 93.8% (inactive) |
| CS(=O)(=O)c1ccc(C(=O)N/N=C/c2ccc3c(c2)OCO3)cc1 | 109% (inactive) |
| Nc1cc(C(=O)O)cc(C(=O)O)c1 | 107% (inactive) |

| Compound | growth |
| --- | --- |
| C(=Nc1ccc(-c2ccc(N=Cc3ccccc3)cc2)cc1)c1ccccc1 | 97.5% (inactive) |
| COc1cnc2c(c1)C(=O)c1c-2n(CCCN2CCNCC2)c(=O)c2cc(Cl)ccc12 | 45.7% (inactive) |
| O=C(O)c1ccccc1Oc1cc(-c2ccco2)nc(OCCN2CCOCC2)n1 | 96.6% (inactive) |
| CC(=O)CC(c1ccc([N+](=O)[O-])cc1)c1c(O)c2ccccc2oc1=O (stereo not given) | 88.5% (inactive) |
| N/C(=C\C(=O)n1nc(-c2ccccc2)cc1N)c1ccccc1 | 30.1% (inactive) |
| NC(=O)N/N=C\c1ccc([N+](=O)[O-])o1 | 106% (inactive) |
| O=C(N/N=C/c1ccc([N+](=O)[O-])cc1)c1ccccc1Nc1ccnc(C(F)(F)F)c1 | 87.4% (inactive) |
| CCOC(OCC)c1cnc2nc(NC(C)=O)[nH]c(=O)c2n1 | 112% (inactive) |
| NC(=S)N1N=C(c2ccc(Cl)cc2)CC1c1cc2ccccc2[nH]c1=O (stereo not given) | 102% (inactive) |
| CCCCCCCCCCCCCCCCCC(=O)[O][Sn]([CH2]CCC)([CH2]CCC)[CH2]CCC | -94.3% (active) |
| CC(C)[C@@H]1C=C2CC[C@H]3[C@](C)(CN)CCC[C@]3(C)[C@H]2CC1 | 90.7% (inactive) |
| Clc1cc2nc(-c3ccccc3)c(-c3ccccc3)nc2cc1Cl | 118% (inactive) |
| CCN(CC)c1ccc(/C=N/NC(=O)c2ccc(S(C)(=O)=O)cc2)c(O)c1 | 30.7% (inactive) |
| CO[C@H](C(=O)[C@@H](O)[C@@H](C)O)[C@@H]1Cc2cc3cc(O[C@H]4C[C@@H](O[C@H]5C[C@@H](O)[C@H](O)C(C)O5)[C@H](O)C(C)O4)c(C)c(O)c3c(O)c2C(=O)[C@H]1O[C@H]1C[C@@H](O[C@H]2C[C@@H](O[C@H]3C[C@](C)(O)C(=O)C(C)O3)[C@@H](O)C(C)O2)[C@H](O)C(C)O1 (stereo not given in full) | -24.5% (active) |
| COc1ccc(C2=NNC(c3ccc(Oc4nc5c(c(=O)n(C)c(=O)n5C)n4C)c(OC)c3)C2)cc1 (stereo not given) | 88.6% (inactive) |
| N/N=C(\C(=N\N)c1ccccc1)c1ccccc1 | 88% (inactive) |
| COc1cnc2c(c1)C(=O)c1c-2n(CCCN2CCCC2)c(=O)c2cc(Cl)ccc12 | 44.5% (inactive) |
| Cc1cc(O)ccc1Sc1ccccc1[N+](=O)[O-] | 93.2% (inactive) |
| COc1cc2ccc(C(C)=O)cc2cc1OC | 90.8% (inactive) |
| CN(C)c1ccc(C2(Cl)c3ccccc3N(C)c3ccccc32)cc1 | 71.9% (inactive) |

From PubChem BioAssay (NCI)
